{"source": "PubChem BioAssay AID1445", "about": "(SRMLSC, 2008)", "note": "Out of some 220,000 compounds screened, about 910 (0.41%) were called active.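 Rule for the calls: active = primary inhibition above the hit cutoff, then over 50% inhibition at one or more dose response concentrations (cut at about 23% in these data, passing the limit was not always enough); inconclusive = conflicting primary data, or primary hits not chosen for dose response; inactive = low primary inhibition, or under 50% at every dose.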 The entries come from a sample that favours actives as a whole. Entries with a potency or affinity are not part of this list."}
{"biological_target": "Aminopeptidase N (Plasmodium falciparum (isolate 3D7)) (UniProt O96935)", "sequence (O96935 whole entry, looked up)": "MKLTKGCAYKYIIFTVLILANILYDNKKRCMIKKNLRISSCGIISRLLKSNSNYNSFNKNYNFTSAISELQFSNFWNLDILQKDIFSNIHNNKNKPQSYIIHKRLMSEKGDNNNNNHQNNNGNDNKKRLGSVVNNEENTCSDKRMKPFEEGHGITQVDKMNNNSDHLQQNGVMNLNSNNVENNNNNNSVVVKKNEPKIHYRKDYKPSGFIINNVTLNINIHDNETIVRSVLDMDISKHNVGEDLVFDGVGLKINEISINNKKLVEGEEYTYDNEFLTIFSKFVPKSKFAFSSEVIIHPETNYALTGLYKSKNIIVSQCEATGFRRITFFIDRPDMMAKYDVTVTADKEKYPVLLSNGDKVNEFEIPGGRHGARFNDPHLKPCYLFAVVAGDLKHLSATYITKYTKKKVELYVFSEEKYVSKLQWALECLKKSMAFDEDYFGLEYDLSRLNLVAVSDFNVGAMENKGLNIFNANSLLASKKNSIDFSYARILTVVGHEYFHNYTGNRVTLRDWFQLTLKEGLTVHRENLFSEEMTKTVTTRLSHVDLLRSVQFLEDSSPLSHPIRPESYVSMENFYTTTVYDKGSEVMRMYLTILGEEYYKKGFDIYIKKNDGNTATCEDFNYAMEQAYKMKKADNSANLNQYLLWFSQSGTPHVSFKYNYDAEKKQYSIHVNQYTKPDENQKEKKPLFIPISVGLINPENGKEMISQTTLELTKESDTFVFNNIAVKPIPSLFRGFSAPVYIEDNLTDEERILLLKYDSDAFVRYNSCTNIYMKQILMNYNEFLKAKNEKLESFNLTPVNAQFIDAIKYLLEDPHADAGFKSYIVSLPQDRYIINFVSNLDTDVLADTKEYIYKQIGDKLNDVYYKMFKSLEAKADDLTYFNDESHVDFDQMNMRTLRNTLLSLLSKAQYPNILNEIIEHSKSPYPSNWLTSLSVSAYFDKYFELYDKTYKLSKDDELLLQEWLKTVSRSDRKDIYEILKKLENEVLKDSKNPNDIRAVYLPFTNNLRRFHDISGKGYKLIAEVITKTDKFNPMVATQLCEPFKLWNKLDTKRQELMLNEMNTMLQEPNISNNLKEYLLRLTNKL", "test": "P. falciparum M1AAP inhibitors, biochemical, fluorogenic H-Leu-NHMec substrate, 1536-well (AID 1445);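 note: plate controls were DMSO full reaction for no effect and no enzyme background for full effect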", "conditions": "recombinant M1AAP, H-Leu-NHMec fluorogenic kinetic assay; at 30 µM, active compounds read high unless noted"}
{"smiles": "Cn1c(=O)c2c(nc(SCCN3CCOCC3)n2Cc2ccccc2)n(C)c1=O", "inhibition": "7.6% (inactive)"}
{"smiles": "CCCc1[nH]nc2c1C1(CCN(C(=O)OCc3ccccc3)CC1)C(C#N)=C(N)O2", "inhibition": "3.73% (inactive)"}
{"smiles": "CN(C)CCCN1C(=O)c2oc3ccccc3c(=O)c2C1c1cccs1", "note": "(configuration not stated)", "inhibition": "10.7% (inactive)"}
{"smiles": "O=C(Nc1ccc(N2CCCCCC2)cc1)c1ccccc1Cl", "inhibition": "-5.82% (inactive)"}
{"smiles": "Cc1ccc(CSc2ncccc2C(=O)O)cc1", "inhibition": "1.82% (inactive)"}
{"smiles": "C=CCn1c(-c2ccccc2[N+](=O)[O-])n[nH]c1=S", "inhibition": "-1.25% (inactive)"}
{"smiles": "Cc1nc2cc(NC(=O)c3ccc(N4C(=O)CCC4=O)cc3)ccc2s1", "inhibition": "-5.53% (inactive)"}
{"smiles": "COCc1cc(C)nc(OCC(=O)N/N=C/c2ccco2)c1C#N", "inhibition": "9.71% (inactive)"}
{"smiles": "CCOc1ccc(CCNC(=O)Cc2nn[nH]n2)cc1OCC", "inhibition": "-2.11% (inactive)"}
{"smiles": "O=c1[nH]c2sc3c(c2c2nncn12)CCCC3", "inhibition": "2.29% (inactive)"}
{"smiles": "CCN(CC)CCC(=O)Nc1cccc2c1C(=O)c1ccccc1C2=O", "inhibition": "7.62% (inactive)"}
{"smiles": "O=C(c1ccc(COCC(F)(F)F)o1)N1CCCCCC1", "inhibition": "-0.95% (inactive)"}
{"smiles": "C=CCNC(=S)N1CCC(C(=O)c2ccc(OC)cc2)CC1", "inhibition": "8.35% (inactive)"}
{"smiles": "CC1C/C(=N/Nc2ccc([N+](=O)[O-])cc2[N+](=O)[O-])CC(C)(C)C1", "note": "(configuration not stated)", "inhibition": "-1.42% (inactive)"}
{"smiles": "Cc1cc2oc(=O)c3c(c2cc1OCc1nn[nH]n1)CCCC3", "inhibition": "10.1% (inactive)"}
{"smiles": "c1ccc2c(c1)N1CCN=C1N2CCN1CCCCC1", "inhibition": "5.87% (inactive)"}
{"smiles": "COC(=O)c1ccc(COc2ccccc2/C=N/NS(=O)(=O)c2ccccc2)cc1", "inhibition": "3.52% (inactive)"}
{"smiles": "Cc1nc(S/C(=C/c2ccc(-c3cccc(Cl)c3)o2)C(=O)O)n[nH]1", "inhibition": "-8.13% (inactive)"}
{"smiles": "N#Cc1cc2c(N)c(C(=O)Nc3ccccc3)sc2nc1N", "inhibition": "-0.33% (inactive)"}
{"smiles": "O=C(N/N=C(\\Cc1ncc[nH]1)c1ccccc1)c1ccccc1", "inhibition": "19.5% (inactive)"}
{"smiles": "O=C(CCCn1cnc([N+](=O)[O-])n1)Nc1cccc(O)c1", "inhibition": "4.83% (inactive)"}
{"smiles": "CC(=O)Nc1ccc(S(=O)(=O)N2CCN(CC(O)COc3ccc4ccccc4c3)CC2)cc1", "note": "(configuration not stated)", "inhibition": "8.01% (inactive)"}
{"smiles": "CC(C)COC(=O)N(C)c1ccc(C(O)(C(F)(F)F)C(F)(F)F)cc1", "inhibition": "11.6% (inactive)"}
{"smiles": "c1coc(-c2nc3nc4ccccc4nc3n2CC2CCCO2)c1", "note": "(configuration not stated)", "inhibition": "26% (active)"}
{"smiles": "Cc1csc(Nc2ccccc2)[n+]1C", "inhibition": "-12.3% (inactive)"}
{"smiles": "COC(=O)n1c(=O)oc2ccccc21", "inhibition": "6.55% (inactive)"}
{"smiles": "CSc1ncc(Cl)c(C(=O)Nc2ccc(NC(C)=O)cc2)n1", "inhibition": "1.65% (inactive)"}
{"smiles": "COc1cc(/C=C(\\C#N)C(N)=O)ccc1OS(=O)(=O)c1ccc(C)cc1", "inhibition": "12.9% (inactive)"}
{"smiles": "CSc1nnc(C)c(=O)n1COC(=O)COc1ccccc1", "inhibition": "0.02% (inactive)"}
{"smiles": "Cn1c(O)c(C=NCC2CCNCC2)c(=O)n(C)c1=O", "inhibition": "-0.42% (inactive)"}
{"smiles": "Cc1ccccc1NC(=O)c1ccc(S(=O)(=O)N(C)C)cc1", "inhibition": "0.67% (inactive)"}
{"smiles": "Cc1c(Cl)cccc1N1C(=O)CC(NNC(=O)c2cccnc2)C1=O", "note": "(configuration not stated)", "inhibition": "8.09% (inactive)"}
{"smiles": "CCc1cc2c(=O)c(-c3nc4ccccc4n3C)c(COCC(=O)O)oc2cc1O", "inhibition": "6.97% (inactive)"}
{"smiles": "Cc1c(Cc2ccccc2)c(=O)oc2cc(O)ccc12", "inhibition": "22.2% (inactive)"}
{"smiles": "COc1ccc(C(=O)ON=C2CCN(c3ccc([N+](=O)[O-])cc3)CC2)cc1", "inhibition": "4.56% (inactive)"}
{"smiles": "COc1ccc(NC(=O)CSc2ncn[nH]2)c([N+](=O)[O-])c1", "inhibition": "-0.25% (inactive)"}
{"smiles": "CCC(=O)N1CCCn2c1nc1ccccc12", "inhibition": "0.87% (inactive)"}
{"smiles": "CCOc1ccc(S(=O)(=O)Nc2ccc(C(=O)NN)cc2)cc1", "inhibition": "4.26% (inactive)"}
{"smiles": "Cc1cccc(NC(=O)CCCN2C(=O)c3ccccc3C2=O)n1", "inhibition": "-6.68% (inactive)"}
{"smiles": "Cc1ccc(/C=[N+](/C)[O-])cc1", "inhibition": "5.58% (inactive)"}
{"smiles": "CCOC(=O)N1CCC(NC(=O)c2ccc3c(c2)sc2nc(-c4ccccc4)cn23)CC1", "inhibition": "31.7% (inactive)"}
{"smiles": "COc1ccc(C2CC(c3ccccc3)=NN2c2ccc(S(N)(=O)=O)cc2)cc1", "note": "(configuration not stated)", "inhibition": "22.3% (inactive)"}
{"smiles": "CCc1ccc(OCC(=O)NC(NC(=S)Nc2ccc(C)cc2C)C(Cl)(Cl)Cl)cc1", "note": "(configuration not stated)", "inhibition": "1.79% (inactive)"}
{"smiles": "COC(=O)Nc1ccc(S(=O)(=O)N2CCCC(C(=O)Nc3cccnc3)C2)cc1", "note": "(configuration not stated)", "inhibition": "-1.96% (inactive)"}
{"smiles": "O=C(/C(=C/O)N=Nc1ccc(Cl)cc1)c1ccncc1", "inhibition": "0.62% (inactive)"}
{"smiles": "CCc1cc(=O)oc2c(CN3CCCC3)c(O)c(Cl)cc12", "inhibition": "18.3% (inactive)"}
{"smiles": "COc1cc(NC(=O)c2ccc([N+](=O)[O-])o2)ccc1NC(=O)c1cccs1", "inhibition": "4.73% (inactive)"}
{"smiles": "COc1ccc(NC(=O)CSc2ccc(-c3cccs3)nn2)c(OC)c1", "inhibition": "4.92% (inactive)"}
{"smiles": "CCc1nn(C(C)C(=O)NCCc2ccc(OC)c(OC)c2)c(=O)c2cc3occc3n12", "note": "(configuration not stated)", "inhibition": "10.4% (inactive)"}
{"smiles": "O=S(=O)(Nc1ncnc2sc3c(c12)CCC3)c1cc(F)ccc1F", "inhibition": "11.3% (inactive)"}
{"smiles": "CCN1C(=O)c2ccc(C(=O)NCc3ccccc3)cc2C1=O", "inhibition": "1.2% (inactive)"}
{"smiles": "COc1ccccc1NC(=O)C1=C(C)NC(=O)NC1c1ccccc1F", "note": "(configuration not stated)", "inhibition": "5.11% (inactive)"}
{"smiles": "CCOC(=O)CNc1nc(Cl)nc(NC(C)(C)C)n1", "inhibition": "5.43% (inactive)"}
{"smiles": "CCN(CCO)c1nc(SC)nc2c1sc1nc(-c3ccco3)c3c(c12)CCC3", "inhibition": "20% (inactive)"}
{"smiles": "COc1cc(/C=C2\\SC(=S)N(NC(=O)c3cccnc3)C2=O)ccc1O", "inhibition": "19.8% (inactive)"}
{"smiles": "COc1ccc(CN(C)CC(=O)Nc2ccccc2-c2ccccc2)c(OC)c1", "inhibition": "6.36% (inactive)"}
{"smiles": "COc1cc(/C=C/C(=O)O)cc(S(=O)(=O)Nc2ccc3c(c2)OCO3)c1OC", "inhibition": "10.2% (inactive)"}
